Screening data (PubChem)
Tau fibril FP = blocks human tau fibril formation measured by polarization. P10636. K18 P301L tau heparin fibrillization, Alexa594 FP, 6 h. Potency, µM (doses to about 57.7 µM), for the others: top-dose activity, negative = inhibition, usual class: inhibitors. 280,000 tested, 0.39% active; also: nearly all actives have a fitted effect of over 55% in size
Target sequence (P10636 561-689 P618L limits assumed): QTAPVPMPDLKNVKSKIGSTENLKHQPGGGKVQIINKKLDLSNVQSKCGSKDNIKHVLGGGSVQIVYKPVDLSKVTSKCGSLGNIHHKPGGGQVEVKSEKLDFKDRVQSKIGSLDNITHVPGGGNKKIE
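Heparin (20 uM) drove fibril formation of recombinant tau K18 P301L, 15 uM unlabeled with 0.24 uM Alexa 594 label, for 6 hr at 37 C in 100 mM sodium acetate pH 7. Fluorescence polarization (555/632 nm) read 1 hr after 30 uM ThT.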
NPSR antag = blocks cAMP signaling of the human neuropeptide S receptor; 220,000 tested, 1% active; Potency, µM (top dose mostly 38.3 µM), without a hit: top-dose activity change, negative = inhibition, usual class: inhibitors; CHO-NPSR cells, cAMP TR-FRET, antagonist mode; AID 1461; Q6W5P4; also: nearly all actives have a fitted effect of over 50% in size
Target sequence (Q6W5P4 whole entry, looked up): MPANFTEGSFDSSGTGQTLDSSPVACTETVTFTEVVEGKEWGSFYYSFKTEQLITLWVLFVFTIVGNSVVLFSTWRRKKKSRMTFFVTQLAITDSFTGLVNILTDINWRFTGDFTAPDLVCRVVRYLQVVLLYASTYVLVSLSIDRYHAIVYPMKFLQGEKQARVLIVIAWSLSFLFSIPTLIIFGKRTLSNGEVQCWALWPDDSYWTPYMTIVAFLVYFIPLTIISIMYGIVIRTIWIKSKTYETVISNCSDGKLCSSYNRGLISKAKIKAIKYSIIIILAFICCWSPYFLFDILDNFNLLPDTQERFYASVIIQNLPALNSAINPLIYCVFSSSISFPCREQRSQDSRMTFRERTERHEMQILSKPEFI
ALDH1A1 inh = blocks purified human ALDH1A1 activity | 220,000 tested, 7.3% active | P00352 | Purified ALDH1A1, NADH fluorescence, propionaldehyde substrate | Potency, µM (top dose mostly 75.3 µM), for inactives: at the top dose activity, negative = inhibition, hits mostly inhibitors; active = well fitted inhibition curve with a large enough effect, not every such curve was filed as active; inconclusive = small, poorly fitted or top-dose-only effect, or another doubt; inactive = no such curve, though single readings can be large or run the other way;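 also: plate controls were no enzyme wells and a reference inhibitor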
HPGD inh = inhibitors of human 15-hydroxyprostaglandin dehydrogenase (HPGD) | purified HPGD, NADH fluorescence kinetic, PGE2 substrate | 150,000 tested, 4.3% active | P15428 | Potency, µM, without a hit: top-dose activity change, negative = inhibition, hits mostly inhibitors; active = well fitted inhibition curve with a large enough effect, not every such curve was filed as active; inconclusive = small, poorly fitted or top-dose-only effect, or another doubt; inactive = no such curve, though single readings can be large or run the other way
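NADH formation kinetics: reaction with 30 uM PGE2 and 1 mM NAD+ (final), 20 nM enzyme, Tris-HCl pH 8 with Tween 20, after 15 min compound preincubation at room temperature. Fluorescence change, last versus first of five reads.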
Tau ThT inhib = inhibitors of human tau fibril formation, thioflavin T binding | AID 1460 | P10636 | recombinant tau K18 P301L, heparin-induced fibrillization, ThT fluorescence | 270,000 tested, 2.1% active | Potency, µM (top dose mostly 57.4 µM), inactives show at the top dose activity, negative = inhibition, actives largely listed as inhibitors; also: nearly all actives have a fitted effect of over 55% in size
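Recombinant human tau K18 fragment […] carrying P301L, 15 uM unlabeled plus 0.24 uM Alexa 594-labeled, was fibrillized with 20 uM heparin in 100 mM sodium acetate pH 7 for 6 hr at 37 C; 30 uM ThT fluorescence read after 1 hr.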
Tau fluor counter = counter-screen for tau fibril formation inhibitors; Potency, µM (series often up to 57.7 µM), for inactives: top-dose activity change, negative = decrease; tau K18 P301L Alexa594 fluorescence, heparin fibrillization; 280,000 tested, 0.93% active; also: nearly all actives have a fitted effect of over 55% in size
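Human tau K18 P301L (15 uM unlabeled, 0.24 uM Alexa 594-labeled) in 100 mM sodium acetate pH 7 with 20 uM heparin, 6 hr at 37 C. ThT 30 uM added, 1 hr ambient; Alexa 594 FP and total fluorescence read at 555/632 nm.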
* marks the source's active call; other numbers are inactive results; [ ] = remark or other dose. In the library only some 9.5% were active in any assay of this set; here they are far more common. Unless noted, calls follow the shape of the dose curve; as a rule, active = well fitted curve in the direction sought with a large enough effect; inconclusive = small, poorly fitted or top-dose-only effect, or another doubt; inactive = no such curve, though single readings can be large; an effect the other way counts as inactive or inconclusive. Unless noted, % is scaled to controls: 0 for no effect and ±100 for the full control effect; potency is read from the fitted curve at half-maximal effect.

How did Cc1noc(/C=C/c2ccccc2F)c1S(=O)(=O)N1CCC(C(=O)N(C)Cc2ccco2)CC1 do in these assays?
Tau fibril FP: 0.2%; Tau ThT inhib: 5.1%; Tau fluor counter: 0.0%

What do the screens show for `COc1ccccc1NC(=O)Cn1c(=O)n(Cc2nc(-c3ccccc3)no2)c(=O)c2ccccc21`?
Tau fibril FP: inconclusive; Tau ThT inhib: 3.6%; Tau fluor counter: -23.0%

Results for O=[N+]([O-])c1ccc(-c2nc(C(Cl)Cl)c3ccccc3n2)cc1 ?
Tau fibril FP: -1.6%; NPSR antag: 2µM*; Tau ThT inhib: -9.3%; Tau fluor counter: -18.3%

How did Cc1ccc(N)cc1O do in these assays?
ALDH1A1 inh: -3.0%; HPGD inh: -4.3%

What do the screens show for `CC(=O)Nc1ccc(S(=O)(=O)Oc2ccc(/C=C3\SC(N)=NC3=O)cc2)cc1`?
Tau fibril FP: 25.1µM*; NPSR antag: 8.7%; ALDH1A1 inh: -6.8%; Tau ThT inhib: -16.6%; Tau fluor counter: -13.4%

How did Cc1ccc(N2NC(=O)/C(=C/c3ccc(-c4ccc(Cl)c(C(=O)O)c4)o3)C2=O)cc1 do in these assays?
Tau fibril FP: -1.0%; NPSR antag: -5.0%; ALDH1A1 inh: 8.91µM*; Tau ThT inhib: inconclusive; Tau fluor counter: inconclusive

What do the screens show for `COc1ccc(C(=O)Cc2ccc3c(c2)OCO3)c(O)c1`?
Tau fibril FP: 7.1%; NPSR antag: 5.3%; ALDH1A1 inh: -1.1%; HPGD inh: inconclusive; Tau ThT inhib: 1.9%; Tau fluor counter: 6.1%

What do the screens show for `CC1(C)OC(C)(C)/C(=C/Nc2ccc(O)cc2)C1=O`?
Tau fibril FP: inconclusive; NPSR antag: -6.2%; ALDH1A1 inh: -16.9%; HPGD inh: -19.8%; Tau ThT inhib: 14.1µM*; Tau fluor counter: inconclusive

What do the screens show for `O=C(COC(=O)COc1ccc(Cl)cc1)Nc1ccc(N2CCOCC2)cc1`?
Tau fibril FP: 2.6%; NPSR antag: -2.3%; ALDH1A1 inh: 4.1%; Tau ThT inhib: -15.5%; Tau fluor counter: -13.3%

Results for Cc1ccc(S(=O)(=O)N2CCOCC2)cc1NC(=O)COC(=O)CNC(=O)c1ccc(C(C)(C)C)cc1 ?
Tau fibril FP: 0.0%; NPSR antag: 5.5%; ALDH1A1 inh: 7.94µM*; HPGD inh: -10.7%; Tau ThT inhib: -4.3%; Tau fluor counter: -12.8%

Results for Cc1ccc(-n2c(Cc3cccn3C)nnc2SCC(=O)Nc2nnc(C)s2)cc1 ?
Tau fibril FP: -9.0%; NPSR antag: -4.9%[46.1 µM]; ALDH1A1 inh: 5.6%; HPGD inh: -9.9%; Tau ThT inhib: -20.1%; Tau fluor counter: -9.9%

How did O=[N+]([O-])c1ccc(N2CCC(=NOCc3ccc(Cl)cc3)CC2)cc1 do in these assays?
Tau fibril FP: -1.4%; NPSR antag: -20.5%[46.1 µM]; ALDH1A1 inh: 12.6µM*; HPGD inh: -16.2%; Tau ThT inhib: inconclusive; Tau fluor counter: -29.2%

What do the screens show for `C#CC(CC)(CC)NC(=O)NC1CCCCC1`?
Tau fibril FP: -2.7%; NPSR antag: -7.8%; ALDH1A1 inh: -0.1%; Tau ThT inhib: -3.0%; Tau fluor counter: 1.4%

Results for COc1ccc(-n2nc(C(=O)N3CCN(c4cccc(C(F)(F)F)c4)CC3)c3c4ccccc4n(C)c3c2=O)cc1Cl ?
Tau fibril FP: -9.9%; Tau ThT inhib: -4.3%; Tau fluor counter: -4.5%

What do the screens show for `O=C(/C=C/Nc1ccc(F)cc1F)c1cccs1`?
Tau fibril FP: 3.8%; NPSR antag: 22.2%; ALDH1A1 inh: 2.38µM*; HPGD inh: inconclusive; Tau ThT inhib: -1.3%; Tau fluor counter: -3.8%

Results for O=C(c1ccccc1NS(=O)(=O)c1cccc([N+](=O)[O-])c1)N1CCOCC1 ?
Tau fibril FP: -1.4%; NPSR antag: -9.9%[46.1 µM]; ALDH1A1 inh: 4.1%; HPGD inh: 6.0%; Tau ThT inhib: -3.6%; Tau fluor counter: 0.0%
